Among the data in PubChem BioAssay (Tox21) are Potency and outcome values, retold here.

Unmarked numbers belong to inactive results. Records with an inconclusive call do not appear. Active and inactive are the calls of the source. Unless noted, calls follow the shape of the full dose curve.

Assay [1] can be described thus: Nuclear factor erythroid 2-related factor 2/antioxidant responsive element (Nrf2/ARE) small molecule agonists: luciferase reporter gene qHTS assay in human keratinocytes (AID 1919969). Also: nearly all actives have a fitted effect of over 35% in size.
Assay [2] has as its target Gonadotropin-releasing hormone receptor (Homo sapiens) (UniProt P30968). The assay is described as follows: Human gonadotropin-releasing hormone receptor (GnRHR) small molecule agonists, calcium flux assay in GnRHR-HEK293 cells (AID 1920063). Also: nearly all actives have a fitted effect of over 35% in size. A digest of the protocol:
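Calcium flux, agonist mode, human GnRHR stably integrated in HEK293; dye 1 h at 37 C before compound; Ex/Em=480/540 kinetic read, 3 min; 15 concentrations, triplicate.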

Assay [3] addresses KiSS-1 receptor (Homo sapiens) (UniProt Q969F8). Briefly: Human kisspeptin (KISS1R) small molecule agonists, calcium flux assay in KISS1R-HEK293 cells (AID 1920064; active = well fitted activation curve with a large enough effect in the repeat runs). A digest of the protocol: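 Triplicate 15-concentration series were applied to dye-loaded human KISS1R HEK293 cells, and agonist-evoked calcium fluorescence was captured for 3 min.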
The nature of assay [4]: G protein-coupled receptor (GPCR) small molecule agonists, calcium flux assay: HEK293 wild type cell line counter screen (AID 1920065). A digest of the protocol:
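Non-specific calcium responders were flagged by adding DMSO-dissolved compounds to dye-loaded cells and reading 480/540 nm fluorescence each second for 3 min; ATP served as positive control.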
On the technique in general: Calcium flux is commonly read through the fluorescence of an indicator in the cells.

Assay [5] is described as follows: p53 small molecule agonists, cell-based qHTS assay with human liver microsomes (AID 1963577).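 Also: p53 response element beta-lactamase reporter cells with liver microsomes plus NADPH.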 A digest of the protocol:
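p53RE-bla cells; 5 h settle, 37 C/5% CO2; cpd + HLM 0.5 mg/mL + NADPH 0.5 mg/mL (final); 16 h 37 C; LiveBLAzer 2 h RT dark; fluorescence readout.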

Assay [6] is described as follows: p53 small molecule agonists, cell-based qHTS assay with rat liver microsomes (AID 1963578). A digest of the protocol: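 Rat liver microsome activation: microsomes 0.5 mg/mL, NADPH 0.5 mg/mL final; p53RE-bla cells, 16 h 37 C; LiveBLAzer readout, 2 h RT dark.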
On the technique in general: qHTS replaces the single test concentration by a dilution series.

Assay [7] is described as follows: p53 small molecule agonists, cell-based qHTS assay with human liver microsomes: qHTS cell viability counter screen (AID 1963579). Also: nearly all actives have a fitted effect of over 45% in size. A digest of the protocol:
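Luminescent CellTiter-Glo read-out, 30 min at room temperature, gauged cytotoxicity in p53RE-bla cells exposed 16 h at 37 C to DMSO-dissolved compounds with metabolic activation by human liver microsomes and NADPH, each 0.5 mg/mL final.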

Assay [8] can be described thus: p53 small molecule agonists, cell-based qHTS assay: qHTS cell viability counter screen (AID 1963581). Also: nearly all actives have a fitted effect of over 45% in size. A digest of the protocol: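 Multiplexed with the reporter read, a CellTiter-Glo step (30 min, room temperature) gauges ATP-based viability of HCT-116 p53RE-bla cells after 16 h compound incubation at 37 C.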
Assay [9] can be described thus: p53 small molecule agonists, cell-based qHTS assay (AID 1963582; active = well fitted activation curve with a large enough effect in the signal ratio in the repeat runs, not every such curve was filed as active; the % refers to the signal ratio; also: potency is read from the fitted curve at half-maximal effect). A digest of the protocol:
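Beta-lactamase reporter cells (p53RE-bla) treated with compounds for 16 h at 37 C; FRET substrate, 2 h, room temperature; fluorescence intensity.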

Assay [10] addresses 5-hydroxytryptamine receptor 2A (Homo sapiens) (UniProt P28223). Briefly: 5-hydroxytryptamine receptor 2A (HTR2A) small molecule antagonists, cell-based qHTS assay (AID 1963586). Also: nearly all actives have a fitted effect of over 45% in size. Also: potency is read from the fitted curve at half-maximal effect. A digest of the protocol:
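CHO cells stably expressing human HTR2A were plated for 18 h at 37 C, then loaded with calcium dye for 1 h. Compounds were preincubated 5 min at room temperature before DOI (4 nM solution) was added. Kinetic fluorescence was read for 3 min.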

The target is the same in assay [11]. The assay is described as follows: 5-hydroxytryptamine receptor 2A (HTR2A) small molecule agonists, cell-based qHTS assay (AID 1963587). Also: nearly all actives have a fitted effect of over 30% in size. A digest of the protocol:
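HTR2A-CHO cells, plated 18 h at 37 C/5% CO2, dye-loaded 1 h at 37 C; compounds in DMSO added by pin tool (agonist mode). Intracellular calcium flux read as kinetic fluorescence on FDSS over 2 min at 1 s intervals.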

Assay [12] deals with Muscarinic acetylcholine receptor M1 (Homo sapiens) (UniProt P11229). Briefly: Cholinergic receptor muscarinic 1 (CHRM1) small molecule antagonists, cell-based qHTS assay (AID 1963588). Also: nearly all actives have a fitted effect of over 40% in size. Also: potency is read from the fitted curve at half-maximal effect. A digest of the protocol: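 Compounds were tested at 15 concentrations in three independent runs. Dye-loaded CHRM1-CHO cells were exposed 5 min at room temperature before stimulation by acetylcholine added at 50nM. Intracellular calcium was read kinetically on FDSS for 3 min.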

Assay [13] has the same target. Briefly: Cholinergic receptor muscarinic 1 (CHRM1) small molecule agonists, cell-based qHTS assay (AID 1963589). Also: nearly all actives have a fitted effect of over 35% in size. A digest of the protocol: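 qHTS, 15-point titration, 3 independent runs: compounds pin-transferred onto dye-loaded CHRM1-CHO cells (human M1), calcium fluorescence followed every second to detect agonism.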
Assay [14] can be described thus: cAMP Responsive Elements (CRE) small molecule agonists, cell-based qHTS assay (AID 1963590). A digest of the protocol:
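Quantitative HTS for CRE agonists: HEK 293T CRE-bla cells, overnight plating, 3 h compound incubation at 37 C/5% CO2, then 2 h room-temperature LiveBLAzer B/G FRET substrate loading.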

Assay [15] in a line: cAMP Responsive Elements (CRE) small molecule antagonists, cell-based qHTS assay (AID 1963591; active = well fitted inhibition curve with a large enough effect in the signal ratio in the repeat runs, not every such curve was filed as active; the % refers to the signal ratio). A digest of the protocol: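 Fluorescence intensity from cleaved LiveBLAzer B/G substrate (2 h, room temperature) quantified CRE-bla activity in HEK 293T cells exposed 3 h to compound with 0.25 uM final NKH477.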
Assay [16] deals with Beta-2 adrenergic receptor (Homo sapiens) (UniProt P07550). Briefly: Adrenergic beta2 receptor (ADRB2) small molecule antagonists, cell-based qHTS assay (AID 1963592). Also: series mostly up to about 92 µM; nearly all actives have a fitted effect of over 50% in size. A digest of the protocol: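 Assay format: CHO-ADRB2 cells, 18-20hr seeding at 37C/5% CO2, then compound plus 1nM isoproterenol agonist mix for 0.5hr RT. Homogeneous time-resolved fluorescence cAMP detection after 1hr, expressed as 665/615 nm ratio.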

In assay [17] the target is D(2) dopamine receptor (Homo sapiens) (UniProt P14416). The assay is described as follows: Dopamine D2 receptor (DRD2) small molecule agonists, cell-based qHTS assay (AID 1963594). Also: nearly all actives have a fitted effect of over 35% in size. A digest of the protocol: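 HEK293 cells stably expressing DRD2 were cultured 24 h at 37 C, then given Ro20-1724 (0.1 mM final) and compounds for 10 min at room temperature. NKH477 (200nM) was then added for 30 min. cAMP was read by HTRF.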

Assay [18] has the same target. The assay is described as follows: Dopamine D2 receptor (DRD2) small molecule antagonists, cell-based qHTS assay (AID 1963595; active = well fitted inhibition curve with a large enough effect in the signal ratio in the repeat runs, with a control signal flat; the % refers to the signal ratio; also: potency is read from the fitted curve at half-maximal effect). A digest of the protocol:
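DRD2-HEK293; 0.1 mM Ro20-1724; cpd 10 min RT; NKH477 200 nM + quinpirole 12 nM, 30 min RT; HTRF cAMP (cAMP-d2/anti-cAMP cryptate), 665/620 nm ratio after 1 h.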

Assay [19] in a line: p53 small molecule agonists, cell-based qHTS assay with rat liver microsomes: qHTS cell viability counter screen (AID 1963580). Also: nearly all actives have a fitted effect of over 45% in size. A digest of the protocol: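 Counter screen for cytotoxicity under metabolic activation: rat liver microsomes and NADPH, 0.5 mg/mL final each, added with compounds to p53RE-bla HCT-116 cells; 16 h at 37 C, then ATP luminescence read.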
Assay [20] deals with Beta-2 adrenergic receptor (Homo sapiens) (UniProt P07550). Briefly: Adrenergic beta2 receptor (ADRB2) small molecule agonists, cell-based qHTS assay (AID 1963593).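 Also: CHO cells stably overexpressing human ADRB2.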 A digest of the protocol: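 CHO cells stably over-expressing ADRB2 were plated overnight at 37C, then dosed with compounds plus a stimulation mix containing 100uM IBMX and 25uM Ro-20-1724 for 0.5hr at room temperature. cAMP was measured by HTRF competition, 1hr.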

Chain of D(2) dopamine receptor (Homo sapiens) (P14416 whole entry, looked up): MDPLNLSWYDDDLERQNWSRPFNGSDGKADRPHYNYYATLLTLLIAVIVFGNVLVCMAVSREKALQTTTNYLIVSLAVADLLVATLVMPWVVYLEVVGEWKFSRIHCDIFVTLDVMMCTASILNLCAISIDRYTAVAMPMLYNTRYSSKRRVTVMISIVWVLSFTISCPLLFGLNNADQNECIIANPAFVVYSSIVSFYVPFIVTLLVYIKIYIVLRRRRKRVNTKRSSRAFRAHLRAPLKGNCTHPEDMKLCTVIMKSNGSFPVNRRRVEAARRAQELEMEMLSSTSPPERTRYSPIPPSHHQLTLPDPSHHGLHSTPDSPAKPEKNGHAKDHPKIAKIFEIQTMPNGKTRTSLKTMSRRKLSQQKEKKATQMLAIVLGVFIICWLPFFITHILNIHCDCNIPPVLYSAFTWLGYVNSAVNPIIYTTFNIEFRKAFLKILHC
Chain of 5-hydroxytryptamine receptor 2A (Homo sapiens) (P28223 whole entry, looked up): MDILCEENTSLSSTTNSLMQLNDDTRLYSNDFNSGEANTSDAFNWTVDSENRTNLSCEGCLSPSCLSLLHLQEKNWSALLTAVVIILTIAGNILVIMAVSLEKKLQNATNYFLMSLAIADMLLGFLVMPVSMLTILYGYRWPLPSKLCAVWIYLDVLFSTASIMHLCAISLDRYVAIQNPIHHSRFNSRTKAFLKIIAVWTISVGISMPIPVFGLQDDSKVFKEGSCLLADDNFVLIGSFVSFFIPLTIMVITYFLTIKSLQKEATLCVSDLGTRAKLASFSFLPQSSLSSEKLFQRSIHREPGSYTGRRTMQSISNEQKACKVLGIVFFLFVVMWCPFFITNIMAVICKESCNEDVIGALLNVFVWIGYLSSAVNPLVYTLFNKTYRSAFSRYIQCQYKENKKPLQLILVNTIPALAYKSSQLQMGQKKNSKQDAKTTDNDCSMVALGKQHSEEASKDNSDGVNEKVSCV
Chain of Muscarinic acetylcholine receptor M1 (Homo sapiens) (P11229 whole entry, looked up): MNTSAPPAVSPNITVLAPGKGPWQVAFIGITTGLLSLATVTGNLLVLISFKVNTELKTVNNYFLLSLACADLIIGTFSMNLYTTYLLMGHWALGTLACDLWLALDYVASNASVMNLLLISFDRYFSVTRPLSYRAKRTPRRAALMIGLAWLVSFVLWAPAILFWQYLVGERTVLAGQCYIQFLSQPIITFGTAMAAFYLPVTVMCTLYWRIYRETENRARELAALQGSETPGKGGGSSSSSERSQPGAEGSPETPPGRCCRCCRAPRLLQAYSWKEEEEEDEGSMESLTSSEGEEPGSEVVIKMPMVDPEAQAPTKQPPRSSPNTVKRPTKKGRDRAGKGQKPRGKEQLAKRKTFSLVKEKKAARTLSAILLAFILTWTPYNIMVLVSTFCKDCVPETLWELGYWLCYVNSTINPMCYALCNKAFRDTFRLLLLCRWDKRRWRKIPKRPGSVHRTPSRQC
Chain of Gonadotropin-releasing hormone receptor (Homo sapiens) (P30968 whole entry, looked up): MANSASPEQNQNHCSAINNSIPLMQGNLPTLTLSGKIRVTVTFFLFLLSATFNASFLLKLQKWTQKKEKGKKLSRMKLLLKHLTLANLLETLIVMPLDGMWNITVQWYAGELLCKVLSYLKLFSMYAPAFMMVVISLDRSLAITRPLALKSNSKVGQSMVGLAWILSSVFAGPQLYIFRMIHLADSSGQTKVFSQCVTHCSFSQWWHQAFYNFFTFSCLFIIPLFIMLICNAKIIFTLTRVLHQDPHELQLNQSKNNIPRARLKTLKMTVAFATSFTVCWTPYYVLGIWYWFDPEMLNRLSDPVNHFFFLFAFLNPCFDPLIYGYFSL
Chain of KiSS-1 receptor (Homo sapiens) (Q969F8 whole entry, looked up): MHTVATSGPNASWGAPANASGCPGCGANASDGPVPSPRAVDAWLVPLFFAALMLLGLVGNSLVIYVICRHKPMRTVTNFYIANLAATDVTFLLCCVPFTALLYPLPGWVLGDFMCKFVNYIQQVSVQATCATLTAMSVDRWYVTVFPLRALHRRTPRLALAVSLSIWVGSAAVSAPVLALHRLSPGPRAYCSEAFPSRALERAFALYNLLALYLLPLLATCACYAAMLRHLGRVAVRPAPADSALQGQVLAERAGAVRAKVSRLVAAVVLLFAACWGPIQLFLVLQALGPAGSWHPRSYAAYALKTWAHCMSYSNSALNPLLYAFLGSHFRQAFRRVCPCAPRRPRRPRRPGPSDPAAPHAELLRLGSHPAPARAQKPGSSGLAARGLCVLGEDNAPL
Chain of Beta-2 adrenergic receptor (Homo sapiens) (P07550 whole entry, looked up): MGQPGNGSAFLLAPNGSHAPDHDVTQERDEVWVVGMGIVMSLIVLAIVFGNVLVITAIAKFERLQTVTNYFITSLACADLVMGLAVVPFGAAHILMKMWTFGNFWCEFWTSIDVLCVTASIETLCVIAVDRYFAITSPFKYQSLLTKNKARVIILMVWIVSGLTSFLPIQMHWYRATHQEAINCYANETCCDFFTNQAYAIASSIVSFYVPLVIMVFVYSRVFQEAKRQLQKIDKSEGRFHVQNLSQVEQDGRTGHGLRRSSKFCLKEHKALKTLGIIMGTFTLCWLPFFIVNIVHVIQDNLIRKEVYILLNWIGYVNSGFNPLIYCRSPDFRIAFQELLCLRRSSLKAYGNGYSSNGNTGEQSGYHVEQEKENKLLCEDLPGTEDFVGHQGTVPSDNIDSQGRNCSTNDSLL

As for `CCCCCCCCOC(C)=O`, the Potency result in [1], in assay [2], in assay [5], in assay [6], in assay [7] and in [8] was “inactive” in each case. The Potency entry in assay [9], in assay [10], in [11], in [12], in [13] and in assay [14] was “inactive” in each case. Further, the Potency result in assay [15], in assay [16], in [17] and in assay [18] was “inactive” each time. The result in [3] and in [4] was inactive.
`CCCCCC(=O)OCC`: the Potency result in [1], in assay [2], in assay [6], in [7], in [19] and in assay [8] was “inactive” each time. In addition, the Potency entry in assay [11], in [12], in [13], in assay [14], in [15] and in assay [16] was “inactive” in each case. Moreover, the Potency result in assay [20], in assay [17] and in assay [18] was “inactive” each time. For the same compound, the outcome in assay [3] and in [4] was inactive.
Consider `CCN(O)CC`, for which the Potency entry in assay [1], in assay [2], in assay [5], in assay [6], in [7] and in [19] was “inactive” each time. Also, the Potency result in assay [8], in assay [9], in assay [12], in assay [13], in [14] and in assay [15] was “inactive” throughout. The Potency entry in [16], in assay [20] and in assay [17] was “inactive” in each case. Besides, the result in assay [3] was inactive.
With `CN1CCN(C2Cc3ccccc3Sc3ccc(Cl)cc32)CC1` (centres undefined), the Potency result in assay [1], in [2], in [5], in [7], in [19] and in [8] was “inactive” each time. The Potency entry in assay [13], in [15], in assay [16] and in assay [17] was “inactive” in each case. For the same compound, the outcome in assay [3] and in assay [4] was inactive. In addition, the figures for the Potency in assay [10], in assay [12] and in [18] were 41 nM (active), 65 nM (active) and 133 nM (active), respectively.
As for `CN1CCC(=C2c3ccccc3CCc3sccc32)CC1`, the Potency entry in assay [1], in assay [2], in assay [5], in [7], in [19] and in assay [9] was “inactive” throughout. Moreover, the Potency result in assay [14] and in [17] was “inactive” in each case. Moreover, the outcome in assay [3] and in [4] was inactive. Besides, the Potency in assay [10] is 11.6 nM (active); in [12] it was 14.5 nM (active); in assay [18] it was 11900 nM (active).
For `Nc1ccn([C@@H]2O[C@H](CO)[C@@H](O)C2(F)F)c(=O)n1`, the Potency entry in assay [1], in assay [2], in [6], in assay [19], in assay [14] and in assay [15] was “inactive” throughout. Besides, the Potency result in [18] was “inactive”. For the same compound, the outcome in [3] and in [4] was inactive. Moreover, the Potency in assay [9] was 199 nM (active).
